SMILES strings stand for the structures. Inconclusive results are not listed. Where a call stands in place of a potency, no number is given. Activity calls are given as the source filed them. Calls follow the shape of the dose curve; as a rule, active = well fitted cell-killing curve with a large enough effect; inconclusive = small, poorly fitted or top-dose-only effect; inactive = flat fitted curve, though single readings scatter.

The values below come from PubChem BioAssay (NCATS).
Potency is read from the fitted curve at half-maximal effect.

The experiment in a line: Cell Viability - LYMP2-016 (AID 984). Also: nearly all actives have a fitted effect of over 55% in size. The settings on record: LYMP2-016 lymphoblastoid cell viability, qHTS; series mostly up to 92.2 µM. An excerpt:
NIH Chemical Genomics Center [NCGC]
NIH Molecular Libraries Screening Centers Network [MLSCN]
National Institutes of Environmental Health Sciences [NIEHS]
National Toxicology Program [NTP]
We have developed a 1536-well cell-based assay for quantitative high throughput screening (qHTS) against a number of cell lines to determine in vitro cytotoxicity of small molecules. This particular assay uses a human lymphoblastoid cell line (LYMP2-016) purchased from Coriell Institute for Medical Research.
NCGC Assay Protocol Summary:
The CellTiter-Glo luminescent cell viability assay (Promega) is a homogeneous method to measure the number of viable cells in culture. The end point readout of this assay is based on quantitation of intracellular ATP, an indicator of metabolic activity, using the luciferase reaction. Luciferase catalyzes the oxidation of beetle Luciferin to oxyluciferin and light in the presence of ATP. The luminescent signal is proportional to amount of ATP present.
Using the CellTiter-Glo luminescent cell viability assay, the amount of cellular ATP was measured in the lymphoblastoid cell line with complete culture medium following compound treatment for 24 hours. The assay was performed in opaque white Kalypsys 1536-well plates. In the screen, tetraoctylammonium bromide was used as positive control. Library compounds were measured for their ability to cause acute toxicity in the cell line, as reflected by a decrease in intracellular ATP levels, in a concentration-dependent manner. […] AC50 values were determined from concentration-response data modeled with the standard Hill equation.
qHTS protocol for CellTiter Glo lymphoblastoid cellular assay
[Step] [Parameter] [Value] [Description]
1. Reagent; 5 uL; 2500 lymphoblastoid cells/well
2. Time; 5 hr; 37 C incubation
4. Controls; 23 nL; Tetraoctylammonium bromide 6.4pM to 92 uM
5. Time; 24 hr; 37 C incubation
6. Reagent; 5 uL; CellTiter Glo reagent
7. Time; 30 min; Room Temperature
8. Detection; Luminescence; Viewlux plate reader
Keywords: cell viability, cytotoxicity, lymphoblastoid cell line, luminescence, NTPHTS, NTPHTS_NCGC, NIEHS, DSSTox, MLSMR, MLSCN, NIH Roadmap, qHTS, NCGC
(In general: Quantitative high-throughput screening tests each substance at several concentrations.)
Take `Cc1cc2nc3c(=O)[nH]c(=O)nc-3n(C[C@H](O)[C@H](O)[C@H](O)CO)c2cc1C`: the Potency entry was “inactive”.

Turning to `Nc1ccc(S(=O)(=O)Nc2nccs2)cc1`, the Potency result is “inactive”.

For the compound `Oc1cccc(O)c1`, the Potency entry is “inactive”.

With `CC12CCC(CC1)C(C)(C)O2`, the Potency entry is “inactive”.

Take `CCCCCCCCCCCCOS(=O)(=O)O`: the Potency entry was “inactive”.

Turning to `Cc1c(O)cccc1C(=O)N[C@@H](CSc1ccccc1)[C@H](O)CN1C[C@H]2CCCC[C@H]2C[C@H]1C(=O)NC(C)(C)C`, the Potency is 50.1 µM (active).

As for `O=C1O[C@H]([C@@H](O)CO)C(O)=C1O`, the Potency result was “inactive”.

Take `NCCNCCNCCN`: the Potency result was “inactive”.

Regarding `CC1(C)[C@@H]2CC[C@@]1(C)C(=O)C2`, the Potency entry is “inactive”.

As to `Cc1cc(CC(=O)O)n(C)c1C(=O)c1ccc(Cl)cc1`, the Potency entry was “inactive”.

Regarding `COc1ccccc1O`, the Potency entry was “inactive”.

Turning to `C[C@]12C[C@H](O)[C@H]3[C@@H](CCC4=CC(=O)CC[C@@]43C)[C@@H]1CC[C@@H]2C(=O)CO`, the Potency result is “inactive”.

As for `NCCNCCNCCNCCN`, the Potency result is “inactive”.

For `NC(=O)c1ncn([C@@H]2O[C@H](CO)[C@@H](O)[C@H]2O)n1`, the Potency result was “inactive”.

Take `O=C1c2c(O)cccc2Cc2cccc(O)c21`: the Potency result was “inactive”.

For the compound `CCCCOC(=O)c1ccc(O)cc1`, the Potency result was “inactive”.

Regarding `[Cl][In]([Cl])[Cl]`, the Potency entry is “inactive”.
